Where a name gives a salt, the structure may show the parent alone.
Tested on: Drosophila S2 cl14 SmoIP sensor cells
Assay: normalized SmoIP GFP fluorescence (untreated unstimulated = 0%, untreated Hh-stimulated = 100%); higher = more Smo activation sensor fluorescence
Settings: compound concentration: 2 uM, 24 h
[1] = stimulation: Hh conditioned medium (+Hh)
[2] = stimulation: mock conditioned medium (-Hh)
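Also: flow cytometry read-out as median GFP intensity of gated cells, compounds added 30 min before Hh-conditioned or mock medium, mock-treated cells serving as unstimulated baseline.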

Compound	normalized SmoIP GFP fluorescence [1] [%]	normalized SmoIP GFP fluorescence [2] [%]
CCC(COC(=O)c1cc(OC)c(OC)c(OC)c1)(c1ccccc1)N(C)C (stereo not drawn) [trimebutine]	111	-15.8
C[C@]12N[C@H](Cc3ccccc31)c1ccccc12 [mk-801-maleate]	103	-3.16
CCOc1ccccc1-n1c(C(C)N2CCN(C(=O)COc3ccc(Cl)cc3)CC2)nc2ccccc2c1=O (stereo not drawn) [erastin]	134	3.66
Cc1ccccc1-n1c(Cn2ncc3c(N)ncnc32)nc2cccc(C)c2c1=O	115	-6.79
CN1CCc2cc3c(cc2[C@H]1[C@@H]1OC(=O)c2c1ccc1c2OCO1)OCO3 [bicuculline]	101	-3.9
CNCC(=O)c1ccc(O)c(O)c1 [adrenalone-hcl]	106	-3.39
COc1cc(-n2c(=S)[nH]c3ccccc3c2=O)c(Cl)cc1Cl [mdivi-1]	108	-1.34
COC(=O)C1=CCCN(C)C1 [arecoline]	130	-12.4
C[N+](C)(C)CCCCCCCCCC[N+](C)(C)C [decamethonium-bromide]	104	-5.04
CN1[C@@H]2CC(O)C[C@H]1[C@@H]1O[C@@H]12 (stereo partly drawn) [scopine]	142	-12
CC[C@@]1(O)C(=O)OCc2c1cc1n(c2=O)Cc2cc3ccccc3nc2-1 [Camptothecine]	33.6	2.64
CNCC(O)c1ccc(O)cc1 (stereo not drawn) [synephrine-hcl]	140	-9.85
C[C@]12CC[C@H]3[C@@H](CC[C@@]45O[C@@H]4C(O)=C(C#N)C[C@]35C)[C@@H]1CC[C@@H]2O [Trilostane]	109	-0.265
CN1[C@@H]2C[C@@H](OC(=O)[C@H](CO)c3ccccc3)C[C@H]1[C@@H]1O[C@@H]12 [Scopolamine-hydrobromide]	113	-17.7
CN1CCN(c2nc3ccccc3nc2Cl)CC1	105	-1.34
CC(=O)Nc1ccc(OC[C@](C)(O)C(=O)Nc2ccc([N+](=O)[O-])c(C(F)(F)F)c2)cc1 [Andarine]	107	0.274
C[C@@H]1O[C@@H](O[C@H]2C[C@@H](O)[C@]3(CO)[C@H]4[C@H](O)C[C@]5(C)[C@@H](C6=CC(=O)OC6)CC[C@]5(O)[C@@H]4CC[C@]3(O)C2)[C@H](O)[C@H](O)[C@H]1O [ouabain]	102	-2.08
O=C(NCC1CCOCC1)c1cnc(Nc2ccc(Cl)cc2Cl)nc1C(F)(F)F	102	-1.63
O=c1[nH]c2ccc(Cl)cc2c(N[C@@H]2CN3CCC2CC3)c1-c1nc2ccccc2[nH]1 [chir-124]	253	23.9

Reference: the supplement of paper PMC5662767
